From PubChem BioAssay (NCATS)
Inconclusive results are not listed. Active and inactive are the calls of the source. Calls follow the shape of the dose curve; as a rule, active = well fitted curve in the direction sought with a large enough effect; inconclusive = small, poorly fitted or top-dose-only effect, or another doubt; inactive = no such curve, though single readings can be large; an effect the other way counts as inactive or inconclusive.

Tests used:
[1] = qHTS to identify inhibitors of the type 1 interferon - major histocompatibility complex class I in skeletal muscle: primary screen against the NCATS LOPAC collection (AID 1347405);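 also: lytic HiBiT luminescence reporting HLA-B protein level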
Outline: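 Luminescence from HiBiT fused to endogenous HLA-B in CRISPR-engineered human myoblasts served as the read-out. Cells received 4.0 ng/ml IFN-beta plus compound (seven concentrations, 1:4.3 steps, highest 46 uM final) for 24 hrs before lytic detection.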

[2] = qHTS to identify inhibitors of the type 1 interferon - major histocompatibility complex class I in skeletal muscle: primary screen against the NCATS Pharmaceutical Collection (AID 1347407);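 also: luminescence of HiBiT knocked into endogenous HLA-B as interferon-induced MHC class I level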
Outline: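 Luminescence from HiBiT-tagged endogenous HLA-B*08:01 served as the read-out of IFN-beta-induced MHC class I in CRISPR-engineered C25cl48 myoblasts. Cells received 4 ng/ml IFN-beta plus compound (high final 46 uM, […]) for 24 h.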

[3] = qHTS for inhibitors of adenylyl cyclases using a fission yeast platform: a pilot screen against the NCATS LOPAC library (AID 1347410)
Outline: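 Fission yeast qHTS: CHP2027 cells (AC9-GNAS-PDE4D2, fbp1-GFP), 5x10^6 cells/mL working density, EMM + His/Lys/Ura; LOPAC at up to 57 µM final; 18 h dark, 30C; GFP by laser cytometry. DPI positive control, DMSO vehicle.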

[4] = target: Protein phosphatase 1D (Homo sapiens) (UniProt O15297); assay: RapidFire Mass Spectrometry qHTS Assay for Modulators of WT P53-Induced Phosphatase 1 (WIP1) (AID 1347424);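 also: amount of dephosphorylated VEPPL-S-QETFS peptide product formed by WIP1; series mostly up to about 63 µM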
Outline: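 10 nM WIP1 preincubated with compounds 1 hr at room temperature in pH 7.5 Tris buffer with 30 mM MgCl2, 1 mM TCEP; 2 uM VEPPL-pS-QETFS phosphopeptide for 5 min, formic acid quench; dephosphorylated product quantified by RapidFire MS against labelled standard.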

[5] = target: Protein phosphatase 1D (Homo sapiens) (UniProt O15297); assay: Rhodamine-PBP qHTS Assay for Modulators of WT P53-Induced Phosphatase 1 (WIP1) (AID 1347425)
Outline: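 WIP1 (5 nM final) was preincubated with compound for 1 hour at room temperature. It then dephosphorylated 10 uM VEPPL-pS-QETFS peptide in Tris-HCl pH 7.5 with 30 mM MgCl2. Released Pi was detected by 10 uM Rh-PBP fluorescence (ex 525/em 598 nm) read at 1-min intervals for 11 min, as delta f1 - f0.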

[6] = Validation qHTS assay for inhibitors of Activation Induced Cytidine Deaminase (AID): UDG Counterscreen signal (AID 1347427)
Outline: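 Counterscreen read of UDG activity (2 U/mL, 4/3x) in the FRET deamination format with AID (1 uM, 4/3x), DJC20/DJC23 substrates (250 nM, 4x), 4 h at room temperature. NaOH stop, fluorescence at 560 ex/665 em.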

[7] = target: Single-stranded DNA cytosine deaminase (Homo sapiens) (UniProt Q9GZX7); assay: Validation qHTS assay for inhibitors of Activation Induced Cytidine Deaminase (AID): AID signal (AID 1347429)
Outline: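 Fluorescence at 540 nm excitation and 590 nm emission reports ssDNA cytosine deamination by AID, with UDG in the same well. Compound-treated reactions ran 4 hr at room temperature with DJC20/DJC23 substrate, followed by 30 min NaOH treatment.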

[8] = Primary qHTS for inhibitors of La Crosse Virus (LACV) - induced cell death in SH-SY5Y cells (AID 1508616);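 also: top concentration of the series differs between compounds; higher means more rescue of cells from virus-induced death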
Outline: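 Protection against LACV-induced cell death is scored in SH-SY5Y cells exposed to compounds and virus (0.01 MOI) for 6 days. Data normalized to virus-infected DMSO wells and virus-free DMSO wells.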

[9] = qHTS to identify inhibitors of the type 1 interferon - major histocompatibility complex class I in skeletal muscle: primary screen against the NCATS Mechanism Interrogation Plate v5.0 (MIPE) Libary (AID 1347411); also: nearly all actives have a fitted effect of over 65% in size
Outline: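 Luminescence from HiBiT-tagged endogenous HLA-B*08:01 served as the MHC class I read-out. CRISPR-engineered C25cl48 human myoblasts received 4.0 ng/ml IFN-beta plus compound for 24 hrs, with an 11-point, 1:3 series topping at 46 uM final.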

Measured: Potency

Sequence of Protein phosphatase 1D (Homo sapiens) (O15297 whole entry, looked up): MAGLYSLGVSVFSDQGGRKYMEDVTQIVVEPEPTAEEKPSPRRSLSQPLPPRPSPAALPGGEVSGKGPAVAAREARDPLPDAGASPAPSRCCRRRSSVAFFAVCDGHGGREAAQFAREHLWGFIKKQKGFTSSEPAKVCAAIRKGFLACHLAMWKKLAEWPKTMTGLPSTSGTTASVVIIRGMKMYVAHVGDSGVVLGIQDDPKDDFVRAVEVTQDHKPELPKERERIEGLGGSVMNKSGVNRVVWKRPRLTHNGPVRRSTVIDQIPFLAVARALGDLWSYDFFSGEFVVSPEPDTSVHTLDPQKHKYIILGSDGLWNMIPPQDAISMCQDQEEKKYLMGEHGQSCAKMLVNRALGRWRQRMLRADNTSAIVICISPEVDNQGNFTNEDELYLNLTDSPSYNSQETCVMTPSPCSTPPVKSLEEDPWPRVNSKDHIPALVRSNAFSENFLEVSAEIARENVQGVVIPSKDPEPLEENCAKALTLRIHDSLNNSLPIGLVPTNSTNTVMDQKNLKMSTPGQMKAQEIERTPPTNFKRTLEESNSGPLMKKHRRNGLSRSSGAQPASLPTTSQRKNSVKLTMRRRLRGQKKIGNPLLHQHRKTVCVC
Sequence of Single-stranded DNA cytosine deaminase (Homo sapiens) (Q9GZX7 whole entry, looked up): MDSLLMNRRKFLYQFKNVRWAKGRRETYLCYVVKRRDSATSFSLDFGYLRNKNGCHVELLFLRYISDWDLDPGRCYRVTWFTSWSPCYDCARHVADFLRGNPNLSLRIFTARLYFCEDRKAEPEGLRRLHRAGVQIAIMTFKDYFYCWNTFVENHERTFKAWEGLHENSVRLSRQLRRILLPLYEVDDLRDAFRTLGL

CC(C)NCC(O)COc1ccc(COCCOC(C)C)cc1 (centres undefined)
inactive: [1] | [2] | [3] | [4] | [5] | [6] | [7] | [8]

CCCc1nn(C)c2c(=O)[nH]c(-c3cc(S(=O)(=O)N4CCN(C)CC4)ccc3OCC)nc12
inactive: [1] | [2] | [3] | [9] | [4] | [5] | [8]

O=c1[nH]cnc2[nH]ncc12
inactive: [1] | [2] | [3] | [9] | [4] | [6] | [7] | [8]

Nc1nc2ccc(OC(F)(F)F)cc2s1
inactive: [1] | [2] | [3] | [9] | [4] | [6] | [7] | [8]

Nc1ccc(S(=O)(=O)Nc2ccnn2-c2ccccc2)cc1
inactive: [1] | [2] | [3] | [4] | [6] | [7] | [8]

NCCc1ccc(O)c(O)c1
inactive: [1] | [2] | [3] | [9] | [4] | [5] | [6] | [7] | [8]

CC(C)(C)NCC(O)c1ccc(O)c(CO)c1 (centres undefined)
inactive: [1] | [2] | [3] | [9] | [4] | [5] | [6] | [7] | [8]

C[C@]12CCC(=O)C=C1CC[C@@H]1[C@@H]2[C@@H](O)C[C@@]2(C)[C@H]1CC[C@]2(O)C(=O)CO
inactive: [1] | [2] | [3] | [9] | [4] | [5] | [8]

CCn1cc(C(=O)O)c(=O)c2cc(F)c(N3CCNC(C)C3)c(F)c21 (centres undefined)
inactive: [1] | [2] | [3] | [9] | [4] | [6] | [7] | [8]

CCCCNc1cc(C(=O)O)cc(S(N)(=O)=O)c1Oc1ccccc1
inactive: [1] | [2] | [3] | [9] | [4] | [6] | [7] | [8]

Oc1ccc(C2CNCCc3c2cc(O)c(O)c3Cl)cc1 (centres undefined)
inactive: [1] | [2] | [3] | [9] | [4] | [6] | [7] | [8]

CCOC(=O)C1=C[C@]2(CC)CCCN3CCc4c(n1c1ccccc41)[C@@H]32
inactive: [1] | [2] | [3] | [4] | [6] | [7] | [8]

Cc1cn[nH]c1
inactive: [1] | [2] | [3] | [9] | [4] | [6] | [7] | [8]

OC(CCN1CCCCC1)(c1ccccc1)C1CC2C=CC1C2 (centres undefined)
inactive: [1] | [2] | [3] | [9] | [4] | [5] | [6] | [7] | [8]

N[C@@H]1CONC1=O
inactive: [1] | [2] | [3] | [9] | [4] | [6] | [7] | [8]

NS(=O)(=O)c1cc2c(cc1Cl)NC=NS2(=O)=O
inactive: [1] | [2] | [3] | [9] | [4] | [5] | [6] | [7] | [8]

CC(=O)Oc1ccccc1C(=O)O
inactive: [1] | [2] | [3] | [9] | [4] | [6] | [7] | [8]

NNCCc1ccccc1
inactive: [1] | [2] | [3] | [9] | [4] | [7] | [8]

Cc1[nH]c(=O)c(C#N)cc1-c1ccncc1
inactive: [1] | [2] | [3] | [9] | [4] | [6] | [7] | [8]

NC(=O)c1cnccn1
inactive: [1] | [2] | [3] | [9] | [4] | [6] | [7] | [8]

CNC[C@H](O)c1cccc(O)c1
inactive: [1] | [2] | [3] | [9] | [4] | [6] | [7] | [8]

O=C1CCc2cc(OCCCCc3nnnn3C3CCCCC3)ccc2N1
inactive: [1] | [2] | [3] | [9] | [4] | [6] | [7] | [8]

O=C1CCC(N2C(=O)c3ccccc3C2=O)C(=O)N1 (centres undefined)
inactive: [1] | [2] | [3] | [9] | [4] | [6] | [7] | [8]

Cn1cnc([N+](=O)[O-])c1Sc1ncnc2nc[nH]c12
inactive: [1] | [2] | [3] | [9] | [4] | [6] | [7] | [8]

NCCCC(N)(C(=O)O)C(F)F (centres undefined)
inactive: [1] | [2] | [3] | [9] | [4] | [6] | [7] | [8]
